# Reference: PubChem BioAssay
# Activity calls are given as the source filed them.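 Rule for the calls, unless noted: active = efflux inhibition above 0.42, the validation set average plus 4 SD; inconclusive = no clear call, values can overlap the other calls; inactive = the rest.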
# Columns and labels:
# [1] = reduced mouse 2C T cell binding to pMHC/ICAM-1 vesicles – MLPCN validation set, flow cytometry, LFA-1/ICAM-1 modulator project, pilot screen (AID 2523;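 active = response below a set limit, under 55% cells CD8-positive and vesicle-bound, and CD8 cells' 90th-percentile brightness under 279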;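 for vesicle binding response: mean PE anti-B7-1 fluorescence of CD8+ cells relative to row control; 100% = QL9-loaded vesicles with DMSO vehicle in the same plate row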); conditions: 2C mouse CD8+ T cells, at 7 µM, stronger effect = lower value; double positive events: measured here: CD8+/vesicle+ event percentage
# [2] = molecular target: Integrin beta-1 (Homo sapiens) + Integrin alpha-4 (Homo sapiens) (UniProt P13612+P05556); test: alpha4beta1 integrin LIBS antibody binding reduction – U937 cells, HUTS-21 mAb, flow cytometry, validation set, VLA-4 allosteric modulator project, pilot screen (AID 2674;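 active = inhibition above 50%, about 3 SD of the validation set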;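 note: antibody binding induced by the VLA-4 ligand LDV present at three times its Kd; 0% = LDV ligand with antibody and no compound and 100% = antibody without LDV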); conditions: HUTS-21 LIBS mAb binding, at 6.7 µM, stronger effect = higher value, binding induced by LDV ligand
# [3] = calorie-restriction mimetic ROS inhibitors, yeast – validation compound set, pilot screen (AID 2706;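 active = superoxide response below 65% of plate, a cut near 3 SD across the whole screen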;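 note: yeast exposed to compound for one week at 30 degrees C before staining; 100% = mean of all compound wells on the same plate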); conditions: S. cerevisiae aging, superoxide DHE fluorescence; at 10 µM, stronger effect = lower value
# [4] = molecular target: Beta-adrenergic receptor kinase 1 (Homo sapiens) (UniProt P25098); test: GRK2 binders displacing RNA aptamer, biochemical, validation, human GRK2, bead flow cytometry (AID 488806;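 active = aptamer binding inhibition above 30%, about 3 SD of noise from non-fluorescent compounds; inactive = inhibition at or below 30%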); conditions: bead-bound GRK2, FAM-aptamer displacement, at 10 µM, stronger effect = higher value
# [5] = molecular target: AP-2 complex subunit beta (Homo sapiens) (UniProt P63010); test: beta-arrestin/AP2 interaction blockers – biochemical, validation set, GST-AP2 beads, flow cytometry, pilot screen (AID 504541;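 active = inhibition above 54%, about 3 SD of non-fluorescent compounds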;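 note: AP2 carries R879A mutation and is captured from E. coli lysate; bead-bound FITC arrestin peptide fluorescence measuring arrestin peptide binding to AP2; 0% = DMSO wells and 100% = excess unlabeled arrestin peptide control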); conditions: FITC arrestin peptide, at 10 µM, stronger effect = higher value, AP2 beta2 appendage fragment, R879A mutant
# [6] = cytosolic pH regulators acting via V-ATPase – S. cerevisiae, pHLuorin, HTS validation (AID 504600; in the data active = response above about 15%;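 note: plate controls were DMSO for no effect and reference compound for full effect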); conditions: V-ATPase proton transport, at 10 µM, stronger effect = higher value
# [7] = tested on: anti-desmoglein-3 scFv antibody binding to human DSG3; test: blockers of pathogenic pemphigus antibody–desmoglein-3 binding – biochemical, validation compound set, bead-based, flow cytometry, pilot screen (AID 588368;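 active = binding below the plate cutoff, the plate median minus 3 SD, with a reading above zero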;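 note: signal is the median channel fluorescence of bead-bound GFP antibody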); conditions: Protein G beads, DSG3-Fc, scFv-GFP binding, at 10 µM, stronger effect = lower value
# [8] = Nile Red efflux blockade in pump-expressing yeast – validation compound set, multiplex, phenotypic, pilot screen (AID 588506);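 note: Nile Red retained in cells so higher fluorescence means more efflux inhibition; 0 = negative control wells and 1 = enniatin B 25 µM full block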; conditions: S. cerevisiae pump-expressing triplex, Nile Red efflux flow cytometry; at 10 µM; stronger effect = higher value; the pumps come from Candida albicans
# [9] = molecular target: ATP-binding cassette sub-family B member 6 (Homo sapiens) (UniProt Q9NP58); test: blockers of ABCB6-driven porphyrin uptake – K562-ABCB6 cells, flow cytometry, validation set, pilot screen (AID 588550;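 active = inhibition above the screen-wide mean plus 3 SD, about 51%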;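 note: 0% = DMSO wells and 100% = benzethonium chloride 70 µM positive control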); conditions: K562-ABCB6 porphyrin accumulation, 1 h, at 10 µM, stronger effect = higher value
# [10] = AML differentiation inducers, ER-HoxA9 marrow cells – cell-based, GFP/MAC1 double positive, flow cytometry, validation set, primary screen (AID 588685;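 active = differentiation response of at least 50%, scaled between solvent and reference control, from cells with both markers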;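 note: compound exposure lasts four days before antibody staining and flow analysis; 0% = DMSO wells and 100% = 5 µM fulvestrant positive control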); conditions: stronger effect = higher value, normalized: vehicle 0, fulvestrant 100
# AP-2 complex subunit beta (Homo sapiens), sequence (P63010 whole entry, looked up, the tested form may be a part, one chain of several): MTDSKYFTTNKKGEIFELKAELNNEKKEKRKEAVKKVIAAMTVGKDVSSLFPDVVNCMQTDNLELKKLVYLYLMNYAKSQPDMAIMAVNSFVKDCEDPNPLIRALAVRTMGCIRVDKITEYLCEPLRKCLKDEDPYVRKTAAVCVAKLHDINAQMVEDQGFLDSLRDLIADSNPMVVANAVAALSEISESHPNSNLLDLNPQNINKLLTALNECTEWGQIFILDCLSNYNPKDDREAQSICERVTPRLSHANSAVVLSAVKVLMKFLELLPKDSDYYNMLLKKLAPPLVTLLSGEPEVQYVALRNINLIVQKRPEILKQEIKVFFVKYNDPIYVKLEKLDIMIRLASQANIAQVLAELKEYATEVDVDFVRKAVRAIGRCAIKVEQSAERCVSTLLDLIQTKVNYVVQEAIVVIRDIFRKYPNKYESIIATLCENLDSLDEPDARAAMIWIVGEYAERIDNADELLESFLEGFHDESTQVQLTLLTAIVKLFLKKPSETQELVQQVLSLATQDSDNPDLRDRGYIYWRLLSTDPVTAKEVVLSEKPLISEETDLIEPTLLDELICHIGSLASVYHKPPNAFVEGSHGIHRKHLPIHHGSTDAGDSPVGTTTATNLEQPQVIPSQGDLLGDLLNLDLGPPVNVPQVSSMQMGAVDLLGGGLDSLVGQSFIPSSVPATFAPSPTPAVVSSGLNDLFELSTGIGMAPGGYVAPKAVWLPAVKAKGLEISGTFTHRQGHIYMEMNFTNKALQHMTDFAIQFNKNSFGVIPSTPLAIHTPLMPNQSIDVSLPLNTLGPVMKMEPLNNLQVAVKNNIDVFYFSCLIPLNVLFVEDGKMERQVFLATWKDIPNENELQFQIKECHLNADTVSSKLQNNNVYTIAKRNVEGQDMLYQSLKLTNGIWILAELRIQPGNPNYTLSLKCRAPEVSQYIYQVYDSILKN
# Integrin beta-1 (Homo sapiens) + Integrin alpha-4 (Homo sapiens), sequence (P05556 whole entry, looked up): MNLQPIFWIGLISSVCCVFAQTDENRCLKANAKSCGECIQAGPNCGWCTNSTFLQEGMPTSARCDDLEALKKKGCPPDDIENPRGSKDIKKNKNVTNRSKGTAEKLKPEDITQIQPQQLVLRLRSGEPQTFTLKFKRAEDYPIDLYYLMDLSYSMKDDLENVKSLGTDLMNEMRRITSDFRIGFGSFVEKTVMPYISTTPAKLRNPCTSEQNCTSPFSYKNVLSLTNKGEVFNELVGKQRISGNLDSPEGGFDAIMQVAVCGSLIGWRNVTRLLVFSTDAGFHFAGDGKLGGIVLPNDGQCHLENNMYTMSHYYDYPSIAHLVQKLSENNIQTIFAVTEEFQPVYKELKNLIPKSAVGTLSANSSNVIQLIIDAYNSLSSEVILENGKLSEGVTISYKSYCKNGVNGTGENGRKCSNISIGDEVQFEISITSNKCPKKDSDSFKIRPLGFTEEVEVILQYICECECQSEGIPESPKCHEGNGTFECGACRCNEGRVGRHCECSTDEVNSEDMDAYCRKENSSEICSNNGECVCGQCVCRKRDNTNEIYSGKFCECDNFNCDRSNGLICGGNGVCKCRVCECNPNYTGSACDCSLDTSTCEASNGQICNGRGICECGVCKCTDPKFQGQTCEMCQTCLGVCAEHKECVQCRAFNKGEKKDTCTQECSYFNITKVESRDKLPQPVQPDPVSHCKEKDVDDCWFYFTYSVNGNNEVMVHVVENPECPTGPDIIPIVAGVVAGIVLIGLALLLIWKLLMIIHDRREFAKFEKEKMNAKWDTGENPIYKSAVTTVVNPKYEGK
# Integrin beta-1 (Homo sapiens) + Integrin alpha-4 (Homo sapiens), sequence (P13612 whole entry, looked up): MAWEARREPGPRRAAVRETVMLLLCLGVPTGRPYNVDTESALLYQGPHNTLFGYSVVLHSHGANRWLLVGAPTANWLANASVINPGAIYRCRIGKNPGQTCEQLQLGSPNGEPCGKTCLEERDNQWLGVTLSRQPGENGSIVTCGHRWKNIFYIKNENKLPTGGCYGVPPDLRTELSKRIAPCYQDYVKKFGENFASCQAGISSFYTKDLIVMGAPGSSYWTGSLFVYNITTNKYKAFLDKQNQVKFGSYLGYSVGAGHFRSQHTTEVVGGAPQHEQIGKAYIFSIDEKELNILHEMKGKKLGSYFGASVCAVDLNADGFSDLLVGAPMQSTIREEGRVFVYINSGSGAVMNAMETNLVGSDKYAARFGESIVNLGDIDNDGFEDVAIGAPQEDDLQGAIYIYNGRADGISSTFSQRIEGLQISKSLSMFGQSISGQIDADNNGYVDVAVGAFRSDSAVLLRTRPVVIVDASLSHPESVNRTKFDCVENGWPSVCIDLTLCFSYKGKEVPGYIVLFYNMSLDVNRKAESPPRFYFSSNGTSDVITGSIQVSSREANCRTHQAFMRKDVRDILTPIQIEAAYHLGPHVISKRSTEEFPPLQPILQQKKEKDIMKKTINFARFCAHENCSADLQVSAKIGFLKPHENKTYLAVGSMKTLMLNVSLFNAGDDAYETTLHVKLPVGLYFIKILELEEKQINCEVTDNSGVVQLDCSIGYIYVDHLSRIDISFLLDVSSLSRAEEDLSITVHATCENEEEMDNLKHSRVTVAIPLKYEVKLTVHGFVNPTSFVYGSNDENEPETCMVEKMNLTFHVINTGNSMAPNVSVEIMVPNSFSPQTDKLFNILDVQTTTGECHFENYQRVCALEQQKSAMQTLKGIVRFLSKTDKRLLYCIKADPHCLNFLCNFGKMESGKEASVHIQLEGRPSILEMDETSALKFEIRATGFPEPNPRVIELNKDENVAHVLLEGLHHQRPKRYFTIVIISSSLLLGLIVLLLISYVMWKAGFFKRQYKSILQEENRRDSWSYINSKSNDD
# Beta-adrenergic receptor kinase 1 (Homo sapiens), sequence (P25098 whole entry, looked up): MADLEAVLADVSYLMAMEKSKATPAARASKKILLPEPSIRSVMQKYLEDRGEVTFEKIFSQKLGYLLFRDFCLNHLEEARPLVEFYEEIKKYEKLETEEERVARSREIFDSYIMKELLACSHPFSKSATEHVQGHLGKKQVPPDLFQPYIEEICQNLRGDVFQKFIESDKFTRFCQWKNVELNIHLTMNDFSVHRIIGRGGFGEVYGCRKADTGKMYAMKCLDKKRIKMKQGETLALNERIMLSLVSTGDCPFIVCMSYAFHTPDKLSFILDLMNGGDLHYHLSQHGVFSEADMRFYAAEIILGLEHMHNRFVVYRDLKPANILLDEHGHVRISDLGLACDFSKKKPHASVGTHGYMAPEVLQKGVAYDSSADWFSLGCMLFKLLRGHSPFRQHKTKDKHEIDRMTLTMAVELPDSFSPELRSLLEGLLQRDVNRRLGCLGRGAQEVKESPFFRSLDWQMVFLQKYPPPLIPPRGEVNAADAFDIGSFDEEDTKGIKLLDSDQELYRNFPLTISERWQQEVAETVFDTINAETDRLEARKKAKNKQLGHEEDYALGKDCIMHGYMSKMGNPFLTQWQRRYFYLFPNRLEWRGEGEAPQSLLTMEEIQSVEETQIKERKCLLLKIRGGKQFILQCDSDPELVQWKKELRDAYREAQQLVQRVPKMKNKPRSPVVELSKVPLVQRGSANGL
# ATP-binding cassette sub-family B member 6 (Homo sapiens), sequence (Q9NP58 whole entry, looked up): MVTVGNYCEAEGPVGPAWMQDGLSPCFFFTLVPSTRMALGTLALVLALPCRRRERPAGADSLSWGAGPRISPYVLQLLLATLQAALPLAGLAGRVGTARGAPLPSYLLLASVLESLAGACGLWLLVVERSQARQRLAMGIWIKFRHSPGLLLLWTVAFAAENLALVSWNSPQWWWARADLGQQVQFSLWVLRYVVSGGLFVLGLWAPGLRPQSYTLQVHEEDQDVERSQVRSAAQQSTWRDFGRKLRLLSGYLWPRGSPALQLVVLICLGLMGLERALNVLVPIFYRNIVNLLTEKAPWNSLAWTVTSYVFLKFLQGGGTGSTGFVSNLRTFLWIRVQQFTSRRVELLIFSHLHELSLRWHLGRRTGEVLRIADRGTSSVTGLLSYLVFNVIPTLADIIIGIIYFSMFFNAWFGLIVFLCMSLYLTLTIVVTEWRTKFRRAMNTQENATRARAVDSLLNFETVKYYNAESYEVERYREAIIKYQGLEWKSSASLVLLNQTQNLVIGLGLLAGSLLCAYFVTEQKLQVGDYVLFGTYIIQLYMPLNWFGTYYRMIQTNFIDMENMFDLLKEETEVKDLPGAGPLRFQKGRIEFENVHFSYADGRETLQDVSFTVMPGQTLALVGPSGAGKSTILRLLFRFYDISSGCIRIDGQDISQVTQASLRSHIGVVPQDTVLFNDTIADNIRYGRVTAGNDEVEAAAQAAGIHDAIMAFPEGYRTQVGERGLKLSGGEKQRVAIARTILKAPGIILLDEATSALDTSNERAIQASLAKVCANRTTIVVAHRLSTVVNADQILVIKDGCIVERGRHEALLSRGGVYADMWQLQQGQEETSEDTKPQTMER
smiles,measurement,setting,value
O=C1CC(c2ccc(F)cc2)Cc2nc(NCC3CCCO3)ncc21 (configuration not stated),double positive events,[1],55.2%
same,vesicle binding response,[1],192% (inactive)
same,inhibition,[2],6.29% (inactive)
same,superoxide response (% of plate),[3],99.1% (inactive)
same,aptamer binding inhibition,[4],3% (inactive)
same,inhibition,[5],-9.45% (inactive)
same,response,[6],-2.69% (inactive)
same,binding (% of control),[7],99.8% (inactive)
same,efflux inhibition (fraction of control),[8],-0.12 (inactive)
same,inhibition,[9],7% (inactive)
same,differentiation response,[10],38.5% (inactive)
Cc1ccc2nc3c(cc(C(=O)NCC4CCCO4)c(=N)n3CCCOC(C)C)c(=O)n2c1 (configuration not stated),double positive events,[1],62.1%
same,vesicle binding response,[1],176% (inactive)
same,inhibition,[2],9.09% (inactive)
same,superoxide response (% of plate),[3],82.4% (inactive)
same,aptamer binding inhibition,[4],0% (inactive)
same,inhibition,[5],-3.18% (inactive)
same,response,[6],-20.8% (inactive)
same,binding (% of control),[7],100% (inactive)
same,efflux inhibition (fraction of control),[8],0.33 (inactive)
same,inhibition,[9],14% (inactive)
same,differentiation response,[10],-24.4% (inactive)
COc1ccc2[nH]c(C)c(CN3CCC(C)CC3)c(=O)c2c1,double positive events,[1],50.2%
same,vesicle binding response,[1],154% (inactive)
same,inhibition,[2],-14.2% (inactive)
same,superoxide response (% of plate),[3],100% (inactive)
same,aptamer binding inhibition,[4],2% (inactive)
same,inhibition,[5],-1.75% (inactive)
same,response,[6],4.29% (inactive)
same,binding (% of control),[7],98.5% (inactive)
same,efflux inhibition (fraction of control),[8],0.1 (inactive)
same,inhibition,[9],2% (inactive)
same,differentiation response,[10],-5.05% (inactive)
CC1(C)CC(CC(=O)Nc2nccs2)(c2ccccc2)CCO1 (configuration not stated),double positive events,[1],51.5%
same,vesicle binding response,[1],182% (inactive)
same,inhibition,[2],4.42% (inactive)
same,superoxide response (% of plate),[3],103% (inactive)
same,aptamer binding inhibition,[4],-7% (inactive)
same,inhibition,[5],-9.2% (inactive)
same,response,[6],5.11% (inactive)
same,binding (% of control),[7],96.4% (inactive)
same,efflux inhibition (fraction of control),[8],0.18 (inactive)
same,inhibition,[9],8% (inactive)
same,differentiation response,[10],1.41% (inactive)
Cc1ccsc1/C=N\NC(=O)c1ccc2c(c1)OCO2,double positive events,[1],62.5%
same,vesicle binding response,[1],183% (inactive)
same,inhibition,[2],10.9% (inactive)
same,superoxide response (% of plate),[3],97% (inactive)
same,aptamer binding inhibition,[4],3% (inactive)
same,inhibition,[5],11.1% (inactive)
same,response,[6],1.01% (inactive)
same,binding (% of control),[7],99.5% (inactive)
same,efflux inhibition (fraction of control),[8],-0.12 (inactive)
same,inhibition,[9],7% (inactive)
same,differentiation response,[10],1.41% (inactive)
O=C(CNC(=O)OCc1ccccc1)NC1CCCCCC1,double positive events,[1],55.1%
same,vesicle binding response,[1],201% (inactive)
same,inhibition,[2],10% (inactive)
same,superoxide response (% of plate),[3],90.8% (inactive)
same,aptamer binding inhibition,[4],4% (inactive)
same,inhibition,[5],1.41% (inactive)
same,response,[6],11.3% (inactive)
same,binding (% of control),[7],99.1% (inactive)
same,efflux inhibition (fraction of control),[8],-0.05 (inactive)
same,inhibition,[9],12% (inactive)
same,differentiation response,[10],6.26% (inactive)
CNC[C@H](O)c1cccc(O)c1,double positive events,[1],61.2%
same,vesicle binding response,[1],124% (inactive)
same,inhibition,[2],-10.5% (inactive)
same,superoxide response (% of plate),[3],96.3% (inactive)
same,aptamer binding inhibition,[4],0% (inactive)
same,inhibition,[5],-4.38% (inactive)
same,response,[6],3.91% (inactive)
same,binding (% of control),[7],102% (inactive)
same,efflux inhibition (fraction of control),[8],0.875 (active)
same,inhibition,[9],-8% (inactive)
same,differentiation response,[10],7.13% (inactive)
COc1ccc(-c2c(C)c3ccc(OCC(C)=O)cc3oc2=O)cc1,double positive events,[1],46.6%
same,vesicle binding response,[1],128% (inactive)
same,inhibition,[2],3.49% (inactive)
same,superoxide response (% of plate),[3],113% (inactive)
same,aptamer binding inhibition,[4],6% (inactive)
same,inhibition,[5],-9.08% (inactive)
same,response,[6],-2.13% (inactive)
same,binding (% of control),[7],103% (inactive)
same,efflux inhibition (fraction of control),[8],-0.05 (inactive)
same,inhibition,[9],9% (inactive)
same,differentiation response,[10],3.03% (inactive)
C[C@]12CCC(=O)C=C1CC[C@@H]1[C@@H]2CC[C@@]2(C)[C@H]1CC[C@]2(O)C(=O)CO,double positive events,[1],54.2%
same,vesicle binding response,[1],143% (inactive)
same,inhibition,[2],5.36% (inactive)
same,superoxide response (% of plate),[3],96.8% (inactive)
same,aptamer binding inhibition,[4],4% (inactive)
same,inhibition,[5],-3.62% (inactive)
same,response,[6],1.37% (inactive)
same,binding (% of control),[7],96.2% (inactive)
same,efflux inhibition (fraction of control),[8],-0.31 (inactive)
same,inhibition,[9],4% (inactive)
same,differentiation response,[10],-3.43% (inactive)
C(=C/c1nccc2c1[nH]c1ccccc12)/c1ccc2c(c1)OCO2,double positive events,[1],58.5%
same,vesicle binding response,[1],170% (inactive)
same,inhibition,[2],-239% (inactive)
same,superoxide response (% of plate),[3],93.4% (inactive)
same,aptamer binding inhibition,[4],-1% (inactive)
same,inhibition,[5],23.3% (inactive)
same,response,[6],1.54% (inactive)
same,binding (% of control),[7],144% (inactive)
same,efflux inhibition (fraction of control),[8],-0.35 (inactive)
same,inhibition,[9],8% (inactive)
same,differentiation response,[10],-18% (inactive)
CCNC(=O)c1sc2cc(C)ccc2c1Cl,double positive events,[1],60.2%
same,vesicle binding response,[1],294% (inactive)
same,inhibition,[2],-10.5% (inactive)
same,superoxide response (% of plate),[3],86.4% (inactive)
same,aptamer binding inhibition,[4],-2% (inactive)
same,inhibition,[5],-9.7% (inactive)
same,response,[6],0.2% (inactive)
same,binding (% of control),[7],99.5% (inactive)
same,efflux inhibition (fraction of control),[8],-0.16 (inactive)
same,inhibition,[9],5% (inactive)
same,differentiation response,[10],1.41% (inactive)
CNS(=O)(=O)c1ccc(C)cc1,double positive events,[1],56.5%
same,vesicle binding response,[1],148% (inactive)
same,inhibition,[2],6.29% (inactive)
same,superoxide response (% of plate),[3],99.3% (inactive)
same,aptamer binding inhibition,[4],2% (inactive)
same,inhibition,[5],-8.71% (inactive)
same,response,[6],17.1% (active)
same,binding (% of control),[7],93.9% (inactive)
same,efflux inhibition (fraction of control),[8],0.1 (inactive)
same,inhibition,[9],8% (inactive)
same,differentiation response,[10],-0.2% (inactive)
